Test results published in PubChem BioAssay.
Several values for one entry are separate records, joined by “and”; a condition that tells them apart may be missing. Identical values can stand only once. Unmarked numbers belong to inactive results. The rule behind the calls is not given here.

Each molecule was assayed against Lethal factor (Bacillus anthracis) (UniProt P15917) (assay: Bacillus anthracis lethal factor inhibition, microsphere flow cytometry protease assay, validation at 10 µM (AID 588461)). Conditions: multiplex microsphere protease cleavage assay, hits give high values.
Chain of Lethal factor (Bacillus anthracis) (P15917 whole entry, looked up): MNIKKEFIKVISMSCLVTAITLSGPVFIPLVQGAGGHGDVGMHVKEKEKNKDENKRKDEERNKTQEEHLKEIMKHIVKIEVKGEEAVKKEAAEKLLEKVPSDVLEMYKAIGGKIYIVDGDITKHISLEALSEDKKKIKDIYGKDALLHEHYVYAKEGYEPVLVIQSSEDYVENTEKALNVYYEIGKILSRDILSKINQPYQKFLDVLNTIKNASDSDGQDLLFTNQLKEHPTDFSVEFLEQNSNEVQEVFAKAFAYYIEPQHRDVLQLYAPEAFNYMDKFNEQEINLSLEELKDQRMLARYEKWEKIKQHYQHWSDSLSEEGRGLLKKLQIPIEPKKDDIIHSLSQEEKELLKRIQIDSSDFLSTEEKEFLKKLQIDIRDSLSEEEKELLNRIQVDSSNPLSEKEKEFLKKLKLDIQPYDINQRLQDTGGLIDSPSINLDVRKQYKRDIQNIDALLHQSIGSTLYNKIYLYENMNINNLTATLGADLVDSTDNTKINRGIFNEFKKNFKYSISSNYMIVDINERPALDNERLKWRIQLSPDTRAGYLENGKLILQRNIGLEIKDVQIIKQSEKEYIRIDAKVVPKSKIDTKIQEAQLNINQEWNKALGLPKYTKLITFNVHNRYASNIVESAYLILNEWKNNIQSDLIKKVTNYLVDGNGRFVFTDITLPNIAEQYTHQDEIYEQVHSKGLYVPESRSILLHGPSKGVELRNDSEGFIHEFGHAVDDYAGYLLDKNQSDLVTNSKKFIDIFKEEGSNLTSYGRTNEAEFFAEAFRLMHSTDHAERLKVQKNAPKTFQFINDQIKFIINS

Going from `CCC(=O)O[C@]1(C(=O)CCl)[C@@H](C)C[C@H]2[C@@H]3CCC4=CC(=O)C=C[C@]4(C)[C@@]3(F)[C@@H](O)C[C@@]21C` to `CC(C)OC(=O)C1C(=O)CC(C)(O)C(C(=O)OC(C)C)C1c1cccc(O)c1` (stereo not given), the inhibition rises from -3.4% to -2.7%.

Going from `CCNC(=O)C12CCC(C)(C(=O)O1)C2(C)C` (stereo not given) to `C[C@]12CCC3C(CC=C4C[C@@H](O)CC[C@@]43C)C1CCC2[C@]1(C)CCC(=O)O1` (stereo not given in full), the inhibition rises from -7.4% to -5.1%.

Compared with `COc1ccccc1-c1c(C(F)(F)F)oc2cc(OC(=O)c3ccc([N+](=O)[O-])cc3)ccc2c1=O`, `COc1ccc(-c2coc3cc(OC(=O)N4CCOCC4)ccc3c2=O)cc1` is lower in inhibition: 3.7% for the first, -0.4% for the second.

Going from `C=CCc1cccc2cc(C(=O)Nc3ccc(CC(=O)O)cc3)c(=O)oc12` to `Cc1ccccc1NC(=O)C1(C)Cc2ccccc2C(=O)O1` (stereo not given), the inhibition falls from 0.8% to -0.2%.

Compared with `CC(=O)C1=C(O)C(=O)N(CC(=O)O)C1c1ccccc1Cl` (stereo not given), `C=CCOC(=O)C1=C(C)NC(=O)NC1/C=C/c1ccccc1OC` (stereo not given) is higher in inhibition: -3% for the first, -0.8% for the second.

Compared with `C[N+]12CCCCC1C(COC(=O)c1ccc3c(c1)OCO3)CCC2` (stereo not given), `C(=C/c1nccc2c1[nH]c1ccccc12)/c1ccc2c(c1)OCO2` is lower in inhibition: -0.7% for the first, -1.4% for the second.

Going from `O=c1n(CCCN2CCN(c3cccc(Cl)c3)CC2)nc2ccccn12` to `COc1ccccc1N1CCN(CC(O)COc2cccc3ccccc23)CC1` (stereo not given), the inhibition falls from -1.3% to -6.6%.

First: CCOc1ccc(C(=O)NC(C)C2COc3ccccc3O2)cc1 (stereo not given)
Second: O=C(NC(=S)Nc1ccc2c(c1)OCCO2)c1ccccc1F
The inhibition of the first is lower: -4.7% for the first, -3% for the second.

Going from `COc1cc(CNc2ccc(C)c(C)c2)cc(OC)c1OC` to `COC(=O)c1cc(OC)c(OC)cc1NC(=O)Nc1ccc(OC)cc1OC`, the inhibition rises from -8.9% to 5.9%.

Compared with `COC(=O)c1cc(C(=O)NCCC(C)C)cc([N+](=O)[O-])c1`, `CCN(CC)C(=O)c1sc(NC(=O)c2c(OC)cccc2OC)c(C#N)c1C` is higher in inhibition: 2.1% for the first, 3.6% for the second.

Going from `O=C(Nc1ccc(Oc2c(F)c(F)c(F)c(F)c2F)cc1)OC1CCN2Cc3ccccc3N=C12` (stereo not given) to `Cc1ncoc1C(=O)N1CCCC(C(=O)c2ccc(-c3ccccc3)c(F)c2)C1` (stereo not given), the inhibition falls from 2.6% to -5.3%.

Compared with `COc1ccc2c(c1OC)C(=O)NC(C)=C(C(=O)OC(C)(C)C)C2O` (stereo not given), `CCc1c(C)c2ccc(OCC(=O)OC(C)C)c(C)c2oc1=O` is higher in inhibition: -5.3% for the first, -1.3% for the second.

Compared with `C[C@]12CC[C@@H]3c4ccc(O)cc4[C@@H](O)C[C@H]3[C@@H]1CC[C@@H]2O`, `Cc1ccc2c(c1)c(=O)c1c3n2CCN(C(=O)CCl)C3CC1` (stereo not given) is lower in inhibition: 0.8% for the first, -32.4% for the second.

Going from `CN1CCc2c(n(CC(O)CN(CCO)CCO)c3ccccc23)C1=O` (stereo not given) to `CC(C)CN1CCN(Cc2cccn2-c2ccccn2)CC1CCO` (stereo not given), the inhibition rises from -3.6% to 3.6%.

First: O=C1NCC2=C1C(c1ccccc1)Nc1ccccc1N2 (stereo not given)
Second: COc1cccc(-n2cc(CNCc3c(C(=O)N(C)C)nc4ccc(Cl)cn34)cn2)c1
The inhibition of the first is lower: -4.9% for the first, 7.5% for the second.

First: COc1ccc(S(N)(=O)=O)cc1C(N)=O
Second: C=CCOc1ccc(C(=O)CC)cc1OC
The inhibition of the first is higher: -0.3% for the first, -1.9% for the second.

First: COc1cc2c(cc1OC)C1(CCCCC1)CN(C)C2
Second: COc1ccc(/C=C(/C#N)c2cccnc2)cc1OC
The inhibition of the first is higher: -1.7% for the first, -7.4% for the second.

Compared with `C[N+](C)(C)CCOP(=O)(O)OP(=O)([O-])OC[C@H]1O[C@@H](n2ccc(N)nc2=O)[C@H](O)[C@@H]1O`, `COCCOC(=O)c1c(C)oc2ccc(OCc3cc(C(=O)OC)oc3C)cc12` is lower in inhibition: 8.1% for the first, 1.6% for the second.

Compared with `CC(O)Cn1cnc2c1c(=O)n(C)c(=O)n2C` (stereo not given), `COc1ccc2c(c1)[N+](C)(C)C(C)(C)C=C2C` is higher in inhibition: -3.2% for the first, 1.6% for the second.

For `CC(C)=CCC/C(C)=C/CC/C(C)=N/O`, the inhibition was 4.1%.

In the case of `Nc1ccc(C(=O)O)c(O)c1`, the inhibition is reported as -12% and -5.3%.
